High-throughput results (PubChem BioAssay)
RE007 growth inh – less growth of the S. pombe RE007 Vpr strain | Potency, µM (titrated, usually from 92.2 µM), inactives show top-dose activity change, negative = less growth, hits mostly inhibitors | 360,000 compounds, 0.21% hits | AID 651644 | S. pombe RE007 Vpr strain, BacTiter-Glo ATP luminescence, 24 h; active = well fitted falling curve with a large enough effect; inconclusive = small, poorly fitted or top-dose-only effect; inactive = no such curve, though single readings can be large or run the other way; note: potency is the fitted concentration of half-maximal effect; % is set by controls: 0 for no effect and ±100 for the full control effect; nearly all actives have a fitted effect of over 50% in size
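Fission yeast RE007 carrying one integrated HIV-1 vpr copy, seeded at OD 0.01 in PMG+AL medium with 23 nL pinned compound. Grown 24 h at 30 degrees; viability read by BacTiter-Glo luminescence after 5 min.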
FBPA Giardia inh – Giardia lamblia aldolase inhibition | A8B2U2 | purified Giardia FBPA | Potency, µM (highest dose often 59.6 µM), for inactives: top-dose activity, negative = inhibition, hits mostly inhibitors | 290,000 compounds, 0.71% hits | AID 2451; note: potency is the fitted concentration of half-maximal effect; % is set by controls: 0 for no effect and ±100 for the full control effect; nearly all actives have a fitted effect of over 55% in size
Target sequence (A8B2U2 whole entry, looked up): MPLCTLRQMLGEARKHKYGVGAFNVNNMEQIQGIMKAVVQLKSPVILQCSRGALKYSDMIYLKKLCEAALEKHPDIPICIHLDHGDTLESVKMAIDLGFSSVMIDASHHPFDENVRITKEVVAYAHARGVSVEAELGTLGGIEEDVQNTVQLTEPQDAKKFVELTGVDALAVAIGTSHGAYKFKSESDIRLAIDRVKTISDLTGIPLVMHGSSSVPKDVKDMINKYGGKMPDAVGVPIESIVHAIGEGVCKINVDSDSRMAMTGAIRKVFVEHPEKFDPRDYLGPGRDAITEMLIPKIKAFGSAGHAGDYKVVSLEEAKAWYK
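40 nM FBPA preincubated 10 min at RT with compound (up to 57.5 uM final), then substrate plus GAPDH/TPI/NAD/arsenate coupling and diaphorase/resazurin added. Fluorescence read after 20 min at RT, 525/598 nm.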
CHX counter – affects cycloheximide protein synthesis inhibition readout, counter-screen | max response, % | cell reporter, cycloheximide protein synthesis inhibition counterscreen | 300,000 compounds, 12% hits; in the data active = max response mostly above about 13%, no sharp cut-off; inactive = mostly below about 14%; note: read at 38.3 µM for the half of the compounds with a filed dose; 0% is about no effect
LmPK inh – blocks Leishmania mexicana pyruvate kinase activity; Q27686; purified LmPK, Kinase-Glo ATP luminescence, 1 h; Potency, µM (series often up to 57.5 µM), for inactives: at the top dose activity change, negative = inhibition, hits mostly inhibitors; 290,000 compounds, 0.37% hits; AID 1721; note: potency is the fitted concentration of half-maximal effect; % is set by controls: 0 for no effect and ±100 for the full control effect
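Purified LmPK (0.1 nM) converted ADP (0.1 mM) to ATP with PEP (0.5 mM) in imidazole buffer pH 7.2 with KCl and MgCl2, 1 h at room temperature. ATP was read by Kinase-Glo luminescence; data normalized to uninhibited and no-enzyme controls.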
Shiga inhibitor – inhibitors of Shiga toxin in Vero cells; Vero cells, Shiga toxin protein synthesis inhibition reporter; inhibition, % at 38.7 µM; 290,000 compounds, 9.2% hits; AID 2315; in the data active = inhibition mostly above about 28%, no sharp cut-off; inactive = mostly below about 43%; note: 0% is about no effect
TbPYK inhibitor – blocks Trypanosoma brucei pyruvate kinase. Q57TT1. TbPYK enzyme, Kinase-Glo Plus ATP luminescence, 45 min. Potency, µM (titrated, usually from 76.8 µM), for the others: at the highest dose activity, negative = inhibition, hits mostly inhibitors. 410,000 compounds, 0.12% hits. AID 624173; note: potency is the fitted concentration of half-maximal effect; % is set by controls: 0 for no effect and ±100 for the full control effect; nearly all actives have a fitted effect of over 50% in size
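TbPYK + substrate in 50 mM TEA pH 7.2, 100 mM KCl, 10 mM MgCl2, 0.05% BSA, 0.01% Tween-20; cpd pinned; ADP 130 uM final; 45 min RT; Kinase-Glo Plus 10 min; luminescence endpoint.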
* hit, by the source's call; [ ] = dose if it differs, or a comment. The sample as a whole holds a higher share of hits than the screen did. Unless noted, calls come from the whole dose curve; as a rule, active = well fitted curve in the direction sought with a large enough effect; inconclusive = small, poorly fitted or top-dose-only effect, or another doubt; inactive = no such curve, though single readings can be large; an effect the other way counts as inactive or inconclusive.

`CC[C@H](C)[C@H](NC(=O)[C@H](Cc1ccc(O)cc1)NC(=O)[C@H](Cc1cnc[nH]1)NC(=O)[C@H](CCCNC(=N)N)NC(=O)[C@H](CC(C)C)NC(=O)[C@H](C)NC(=O)[C@H](CO)NC(=O)[C@H](Cc1ccc(O)cc1)NC(=O)[C@H](Cc1ccc(O)cc1)NC(=O)[C@H](CCCNC(=N)N)NC(=O)[C@H](C)NC(=O)[C@H](CC(C)C)NC(=O)[C@H](CC(=O)O)NC(=O)[C@H](CCC(=O)O)NC(=O)[C@H](C)NC(=O)[C@@H]1CCCN1C(=O)[C@H](C)NC(=O)[C@H](CC(=O)O)NC(=O)[C@H](CCC(=O)O)NC(=O)CNC(=O)[C@@H]1CCCN1C(=O)[C@H](CC(N)=O)NC(=O)[C@H](CC(=O)O)NC(=O)[C@@H]1CCCN1C(=O)[C@H](CCCCN)NC(=O)[C@H](CO)NC(=O)[C@@H]1CCCN1C(=O)[C@@H](N)Cc1ccc(O)cc1)C(=O)N[C@@H](CC(N)=O)C(=O)N[C@@H](CC(C)C)C(=O)N[C@@H](CC(C)C)C(=O)N[C@H](C(=O)N[C@@H](CCCNC(=N)N)C(=O)N1CCC[C@H]1C(=O)N[C@@H](CCCNC(=N)N)C(=O)N[C@@H](Cc1ccc(O)cc1)C(N)=O)[C@@H](C)O` gave FBPA Giardia inh 2%, CHX counter 41 and Shiga inhibitor 14.
Screening COc1cc(Cl)ccc1OCc1cc(C(=O)N2C[C@]3(C)C[C@H]2CC(C)(C)C3)no1 returned RE007 growth inh -12%, FBPA Giardia inh -11%, CHX counter 72*, LmPK inh -3%, Shiga inhibitor 111* and TbPYK inhibitor 2%.
`Cc1ccc2nc(NC(=O)[C@H](C)N3C(=O)C4CC=CCC4C3=O)sc2c1` (stereo partly specified) gave RE007 growth inh 4%, FBPA Giardia inh 1%, CHX counter 33*, LmPK inh 1%, Shiga inhibitor 37* and TbPYK inhibitor 1%.
`O=C(Nc1ccccc1C(F)(F)F)c1ncoc1-c1ccco1` gave TbPYK inhibitor 7%.
N#Cc1cc(C#N)c(N2CCN(c3ccccn3)CC2)nc1N was read as RE007 growth inh 12%, FBPA Giardia inh 4%, CHX counter 44*, LmPK inh 0%, Shiga inhibitor 60* and TbPYK inhibitor -7%.
`O=C(Nc1ccccc1F)c1ccc(CSc2ccccc2)o1` gave RE007 growth inh -7%, FBPA Giardia inh -14%, CHX counter 54*, LmPK inh 0%, Shiga inhibitor 63* and TbPYK inhibitor -6%.
O=C(/C=C/c1c(F)cccc1Cl)c1ccc(O)cc1 was read as RE007 growth inh -25%, FBPA Giardia inh 5%, CHX counter 24*, LmPK inh -11%, Shiga inhibitor 58* and TbPYK inhibitor -9%.
For O=C(CSc1ncn[nH]1)NCCc1ccccc1 the results were RE007 growth inh 22%, FBPA Giardia inh 0%, CHX counter 5, LmPK inh 2%, Shiga inhibitor 3 and TbPYK inhibitor 1%.
Screening COc1ncc2nc(-c3ccc(F)cc3)c(=O)n(C)c2n1 returned FBPA Giardia inh 3%.
Screening S=C(NCC1CCCO1)n1nnc2ccccc21 (stereo unspecified) returned RE007 growth inh -11%, FBPA Giardia inh -18%, CHX counter 31*, LmPK inh -4%, Shiga inhibitor -1 and TbPYK inhibitor 0%.
Screening CCc1cccc(NC(=O)CN2C(=O)COc3ccc(S(=O)(=O)N4CCC(C)CC4)cc32)c1 returned TbPYK inhibitor -6%.
`CCCCCCCCCCCCCCCC(=O)O[C@H]1[C@@H](O)[C@@H](O)[C@@H]([C@H](NC(=O)[C@@H]2C[C@@H](CCC)CN2C)[C@H](C)Cl)O[C@@H]1SC` gave TbPYK inhibitor 5%.
COc1cccc(-n2c(-c3cccc(F)c3)nc3c(cnn3-c3ccc(C)cc3)c2=O)c1 was read as TbPYK inhibitor 1%.
`O=C1COc2ccc(OCc3ccc(F)cc3)cc21` gave RE007 growth inh 13%, FBPA Giardia inh 4%, CHX counter 51*, LmPK inh -16%, Shiga inhibitor 101* and TbPYK inhibitor 3%.
For Cc1ccc2cccc(OCC(=O)N3CCc4ccccc43)c2n1 the results were RE007 growth inh -16%, FBPA Giardia inh -1%, CHX counter -2, LmPK inh 0%, Shiga inhibitor -3 and TbPYK inhibitor 8%.
Screening CO/N=C(\C)CCN1CCCc2nc(C)c(C)cc21 returned FBPA Giardia inh 1%[12.9 µM].
COc1cc(/C=C/C(=O)N2CCCc3ccccc32)cc(OC)c1OC was read as RE007 growth inh 11%, FBPA Giardia inh 12%, CHX counter 1, LmPK inh 1%, Shiga inhibitor 3 and TbPYK inhibitor -6%.
COc1ccc(O[C@H]2C=C[C@@H](c3ccccc3)O[C@H]2CO/N=C2/c3cc(OC)ccc3O[C@@H](c3cccc(OC)c3)[C@H]2O)cc1 was read as FBPA Giardia inh 0%[12.9 µM].
For Cc1ccc(CNC(=O)C2(C)Oc3ccccc3NC2=O)cc1 (stereo unspecified) the results were RE007 growth inh 13%, FBPA Giardia inh 2%, CHX counter -2, LmPK inh 2%, Shiga inhibitor -9 and TbPYK inhibitor -2%.
For Cn1c(SCc2ccc(Br)cc2)nc2c([nH]c3ccccc32)c1=O the results were TbPYK inhibitor 4%.
`CCc1c2c(nc3ccc(OC)cc13)OC(CC)C2` (stereo unspecified) gave FBPA Giardia inh -3%.
`CCC(=O)N1CCc2cc(S(=O)(=O)NCCC(=O)NC(C)c3ccccc3)ccc21` (stereo unspecified) gave TbPYK inhibitor -2%.
Screening COc1ccc(NC(=O)C2=C(C)C(=O)OC23CCN(C(C)C)CC3)cc1Cl returned TbPYK inhibitor -1%.
`O=C(O/N=C(\c1ccccc1)c1ccccn1)c1ccc(Cl)c(Cl)c1` gave RE007 growth inh -23%, FBPA Giardia inh 11%, CHX counter 2, LmPK inh 4%, Shiga inhibitor -12 and TbPYK inhibitor -2%.
Screening CCOc1ccc(C(=O)Nc2cccc(-c3nc4cc(Cl)cc(Cl)c4o3)c2)cc1 returned TbPYK inhibitor -6%.
CCn1c(SCC(=O)N2CCCCC2C)nc2ccsc2c1=O (stereo unspecified) was read as RE007 growth inh 11%, FBPA Giardia inh -13%, CHX counter -2, LmPK inh -3%, Shiga inhibitor -6 and TbPYK inhibitor -13%.
For Cc1ccccc1NC(=O)c1ccc(NC(=O)c2ccco2)cc1 the results were RE007 growth inh -8%, FBPA Giardia inh 0%, CHX counter 27*, LmPK inh -3%, Shiga inhibitor 39 and TbPYK inhibitor -2%.
Screening Cc1nn(-c2ccccc2)c(C)c1/C=C/C(=O)OCC(=O)NC1CCS(=O)(=O)C1 (stereo unspecified) returned RE007 growth inh 2%, FBPA Giardia inh -2%, CHX counter 16*, LmPK inh 0%, Shiga inhibitor 22 and TbPYK inhibitor 2%.
For COc1cccc2c(N/N=C/c3ccc(O)c(O)c3)cc(C)nc12 the results were RE007 growth inh 7%, FBPA Giardia inh -7%, CHX counter 22*, LmPK inh 7%, Shiga inhibitor 53* and TbPYK inhibitor -24%.
Screening NC(=O)c1ccsc1NC(=O)COC(=O)c1ccccc1NCc1ccco1 returned RE007 growth inh -3%, FBPA Giardia inh 17%, CHX counter 33*, LmPK inh 16%, Shiga inhibitor 107* and TbPYK inhibitor 1%.
Screening O=C(COC(=O)c1ccc2[nH]c3c(c2c1)CCCC3)Nc1ccccc1 returned RE007 growth inh -8%, FBPA Giardia inh -2%, CHX counter 16*, LmPK inh 0%, Shiga inhibitor 42* and TbPYK inhibitor 1%.
For CC(C)n1nnnc1SCC(=O)c1ccc2c(c1)OCCO2 the results were RE007 growth inh 0%, FBPA Giardia inh -4%, CHX counter 36*, LmPK inh 0%, Shiga inhibitor 42* and TbPYK inhibitor -22%.
CCN(CC)C(=O)CSc1nc2cc3c(cc2c(=O)n1CCCCCC(=O)NCCc1ccc(OC)c(OC)c1)OCO3 was read as TbPYK inhibitor 4%.
